This is part of a sample that, as a whole, favours compounds with a hit. Of some 83,000 tested, about 20% had one in any assay.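 Percent growth is the endpoint: 0 to 100 indicates growth inhibition (40 means 60% inhibition), 0 means no net growth, and negative values indicate cell death.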 Values without a mark were called inactive. Activity calls are given as the source filed them. How the source made its calls: active means growth percent below 10; inactive means the rest.

Test systems include HCT-15 colon; HT29 colon; SNB-75 CNS; SNB-19 CNS; U251 CNS; PC-3 prostate; UACC-62 melanoma; LOX IMVI melanoma; SK-MEL-28 melanoma; SK-MEL-2 melanoma; EKVX NSCLC; SN12C renal; UO-31 renal; TK-10 renal; ACHN renal; CAKI-1 renal; A498 renal; CCRF-CEM leukemia; MOLT-4 leukemia; SK-MEL-5 melanoma.
Common to all, as to assay: NCI-60 one-dose screen, 48 h (100 = growth as untreated, 0 = no growth, -100 = all killed)
Common to all, as to settings: 10 µM unless noted

As for `CCN(CC)CCOc1ccc(/C(=C(\C)c2ccc(OC)c(F)c2)c2ccc(Cl)cc2)cc1`, the growth is 7.79% (active) with HCT-15 colon; 14.9% with HT29 colon; 94.7% in the experiment on SNB-75 CNS; 91.8% in the experiment with SNB-19 CNS; 66.8% in the experiment on U251 CNS; 64.8% in the experiment on PC-3 prostate. For the same molecule, the growth in the experiment with UACC-62 melanoma was 60.1%; in the experiment with LOX IMVI melanoma it was 1.85% (active); in the experiment on SK-MEL-28 melanoma, 68%; in the experiment with SK-MEL-2 melanoma it was 95.9%; in the experiment with EKVX NSCLC it was 96.5%; with SN12C renal it was 83.5%. In addition, the growth in the experiment on UO-31 renal was 75.6%; in the experiment with TK-10 renal, 82.6%; with ACHN renal it was 89.8%; in the experiment with CAKI-1 renal it was 67.2%; in the experiment with A498 renal, 102%; in the experiment on CCRF-CEM leukemia, 60.2%. In addition, the growth in the experiment on MOLT-4 leukemia was 70.8%.
As for `NC(=O)c1c(NC(=O)c2ccc(C(F)(F)F)cc2Cl)sc2c1CCC(=O)C2`, the growth in the experiment on HCT-15 colon is -35% (active); with HT29 colon it was 1.16% (active); in the experiment on SNB-75 CNS, -81.9% (active); with SNB-19 CNS, 14%; in the experiment with U251 CNS it was -5.53% (active); in the experiment with PC-3 prostate, -68.8% (active). Besides, the growth with SK-MEL-5 melanoma was -91.9% (active); in the experiment on LOX IMVI melanoma, -15.5% (active); with SK-MEL-28 melanoma, -67.2% (active); with SK-MEL-2 melanoma it was -11.1% (active); in the experiment with EKVX NSCLC, -9.99% (active); with UO-31 renal, -100% (active). Also, the growth was 6.29% (active) with TK-10 renal; -91.1% (active) with ACHN renal; -82.2% (active) in the experiment with CAKI-1 renal; 61.9% in the experiment with A498 renal; -12.9% (active) in the experiment on MOLT-4 leukemia.
For `O[C@H]1CO[C@H]2[C@@H]1OC[C@@H]2Oc1ccc(Nc2nc(Nc3ccc(F)c(Cl)c3)ncc2F)cc1Cl`, the growth is 90.8% in the experiment on HCT-15 colon; 111% with HT29 colon; 74.7% with SNB-75 CNS; 103% in the experiment on SNB-19 CNS; 108% in the experiment on U251 CNS; 102% in the experiment with PC-3 prostate. For the same molecule, the growth in the experiment on SK-MEL-5 melanoma is -90.5% (active); in the experiment on LOX IMVI melanoma, 103%; with SK-MEL-28 melanoma, 99.7%; in the experiment with SK-MEL-2 melanoma, 113%; in the experiment with EKVX NSCLC, 92.2%; in the experiment with SN12C renal, 97%. In addition, the growth is 88% in the experiment on UO-31 renal; 105% with TK-10 renal; 105% in the experiment with ACHN renal; 93.5% with CAKI-1 renal; 94.4% in the experiment with A498 renal; 103% in the experiment on MOLT-4 leukemia.
`CCCCN(Cc1ccc(C(=O)NO)cc1)C(=O)Nc1ccc(OCCCCCCCCCn2cc(CCCCC(=O)N[C@H](C(=O)N3C[C@H](O)C[C@H]3C(=O)NCc3ccc(-c4scnc4C)cc3)C(C)(C)C)nn2)cc1`: the growth is 88.7% in the experiment on HCT-15 colon; 19.8% in the experiment with HT29 colon; 34.6% in the experiment on SNB-75 CNS; 29.5% in the experiment on SNB-19 CNS; 34.8% with U251 CNS; 27.8% in the experiment with PC-3 prostate. In addition, the growth in the experiment with UACC-62 melanoma was 35.9%; with LOX IMVI melanoma it was 23.2%; in the experiment with SK-MEL-28 melanoma it was 62.8%; in the experiment with SK-MEL-2 melanoma, 90.6%; in the experiment with EKVX NSCLC, 72.1%; in the experiment on SN12C renal it was 31%. The growth with UO-31 renal was 70.8%; with TK-10 renal, 87.6%; with ACHN renal, 105%; in the experiment with CAKI-1 renal it was 61.7%; in the experiment on A498 renal, 66.5%; in the experiment on CCRF-CEM leukemia it was 13%. The growth in the experiment with MOLT-4 leukemia is 14.5%.
`Cc1nc(Nc2ccc(NC(=S)Nc3ccccc3)cc2)nc2nc(SCc3ccccc3)[nH]c(=O)c12`: the growth in the experiment on HCT-15 colon is 108%; with HT29 colon, 120%; in the experiment on SNB-75 CNS it was 104%; in the experiment with SNB-19 CNS, 102%; in the experiment with U251 CNS it was 100%; in the experiment on PC-3 prostate, 100%. Further, the growth in the experiment with SK-MEL-5 melanoma is 99.7%; in the experiment with LOX IMVI melanoma, 101%; in the experiment with SK-MEL-28 melanoma, 115%; in the experiment on SK-MEL-2 melanoma, 110%; in the experiment with EKVX NSCLC it was 99.2%; in the experiment on SN12C renal it was 93.6%. In addition, the growth in the experiment on UO-31 renal is 86%; in the experiment on TK-10 renal, 199%; with ACHN renal it was 107%; in the experiment on A498 renal it was 102%; with CCRF-CEM leukemia it was 92.3%; with MOLT-4 leukemia, 87.4%.
Regarding `CC(=O)Nc1ccc2c(c1)Cc1c(F)cccc1-2`, the growth with HCT-15 colon was 108%; in the experiment on HT29 colon, 111%; with SNB-75 CNS, 73.7%; in the experiment with SNB-19 CNS, 107%; in the experiment on U251 CNS, 107%; with PC-3 prostate it was 88.4%. Moreover, the growth in the experiment with UACC-62 melanoma was 98.9%; in the experiment with LOX IMVI melanoma, 103%; in the experiment with SK-MEL-28 melanoma it was 117%; in the experiment on SK-MEL-2 melanoma, 128%; in the experiment on EKVX NSCLC, 101%; in the experiment with SN12C renal, 101%. Further, the growth is 49.2% in the experiment with UO-31 renal; 103% in the experiment on TK-10 renal; 93% in the experiment with ACHN renal; 87.2% in the experiment on CAKI-1 renal; 77.6% with A498 renal; 85.6% in the experiment on CCRF-CEM leukemia. Also, the growth with MOLT-4 leukemia was 111%.
As for `Fc1ccc(Nc2nc3nonc3nc2Nc2ccc(F)cc2)cc1`, the growth in the experiment with HCT-15 colon is 6.25% (active); in the experiment with HT29 colon, 2.83% (active); in the experiment with SNB-75 CNS it was -12.9% (active); in the experiment on SNB-19 CNS it was 23%; in the experiment on U251 CNS it was -6.58% (active); in the experiment on PC-3 prostate, 1.43% (active). Moreover, the growth was -46.4% (active) in the experiment with SK-MEL-5 melanoma; 2.74% (active) in the experiment on LOX IMVI melanoma; 4.39% (active) in the experiment with SK-MEL-28 melanoma; -26.2% (active) in the experiment with SK-MEL-2 melanoma; 12% in the experiment on SN12C renal; -6.75% (active) in the experiment on UO-31 renal. Moreover, the growth with TK-10 renal was -4.95% (active); with ACHN renal, -15.9% (active); with CAKI-1 renal, -8.48% (active); in the experiment with A498 renal, -41.1% (active); with CCRF-CEM leukemia, 17.1%; in the experiment on MOLT-4 leukemia, -8.01% (active).
